Common to all, as to conditions: mRNA level, 48 h; actives raise or lower the signal
Read-out in assay [1]: Nuclear factor NF-kappa-B p105 subunit (Homo sapiens) (UniProt P19838)
The assay can be described thus: LTEA_HepaRG_NFKB1: Life Technologies and Expression Analysis (LTEA) Assay for Nuclear Factor Kappa B Subunit 1 (NFKB1) using HepaRG (AID 2283521).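 Further: TaqMan qRT-PCR transcript normalised to ACTB GAPDH and POLR2A housekeeping genes.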 In outline: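 HepaRG, 48 h exposure; 8-pt half-log series from 100 uM in 0.5% DMSO; duplicates. Readout: NFKB1 mRNA by qRT-PCR (Fluidigm arrays), housekeeping-normalized. Gain/loss fit vs DMSO baseline.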

Read-out in assay [2]: Protein phosphatase 2A (PPP2R4), PTPA (gene 5524)
Kind of assay: LTEA_HepaRG_PPP2R4: Life Technologies and Expression Analysis (LTEA) Assay for Protein phosphatase 2A (PPP2R4) using HepaRG (AID 2283522). In outline: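 Gene-expression endpoint in HepaRG hepatic cells: 48 h treatment across eight half-log concentrations up to 100 uM in 0.5% DMSO. PPP2R4 mRNA by qRT-PCR, normalized to three endogenous control genes.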

Read-out in assay [3]: Phosphatase and tensin (PTEN), PTEN (gene 5728)
The assay can be described thus: LTEA_HepaRG_PTEN: Life Technologies and Expression Analysis (LTEA) Assay for Phosphatase and tensin (PTEN) using HepaRG (AID 2283523). The method, boiled down:
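Read-out is PTEN transcript level by multiplexed TaqMan qRT-PCR after 48 h chemical treatment of human HepaRG cultures in serum-free induction medium. Concentrations spanned 100 uM downward in half-log steps, 0.5% DMSO throughout; activity fitted in both directions against vehicle.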

Read-out in assay [4]: solute carrier (SLC22A1), SLC22A1 (gene 6580)
Kind of assay: LTEA_HepaRG_SLC22A1: Life Technologies and Expression Analysis (LTEA) Assay for solute carrier (SLC22A1) using HepaRG (AID 2283524). In outline: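 HepaRG (human liver line), 48 h dosing in serum-free induction medium; 8 conc., half-log down from 100 uM, 0.5% DMSO vehicle, duplicates. Endpoint: SLC22A1 mRNA, qRT-PCR, housekeeping-normalized; gain/loss fit vs DMSO.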

Read-out in assay [5]: Pyruvate Dehydrogenase Kinase 4 (PDK4), PDK4 (gene 5166)
The assay can be described thus: LTEA_HepaRG_PDK4: Life Technologies and Expression Analysis (LTEA) Assay for Pyruvate Dehydrogenase Kinase 4 (PDK4) using HepaRG (AID 2283525). The method, boiled down:
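In this multiplexed human HepaRG expression assay, cells are treated 48 h with test chemicals across an eight-point range starting at 100 uM. PDK4 mRNA changes, normalized to ACTB/GAPDH/POLR2A, are fitted in both directions relative to vehicle.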

Read-out in assay [6]: NAD(P)H dehydrogenase [quinone] 1 (NQO1), NQO1 (gene 1728)
The assay can be described thus: LTEA_HepaRG_NQO1: Life Technologies and Expression Analysis (LTEA) Assay for NAD(P)H dehydrogenase [quinone] 1 (NQO1) using HepaRG (AID 2283526). The method, boiled down:
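Human HepaRG hepatic cells received chemicals for 48 h in serum-free induction medium with 0.5% DMSO, up to 100 uM. Expression was assessed by TaqMan qRT-PCR against housekeeping controls and fitted bidirectionally against DMSO.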

Read-out in assay [7]: Nuclear factor erythroid 2-related factor 2 (Homo sapiens) (UniProt Q16236)
Kind of assay: LTEA_HepaRG_NFE2L2: Life Technologies and Expression Analysis (LTEA) Assay for Nuclear factor erythroid 2-related factor 2 (NFE2L2) Transcription Factor using HepaRG (AID 2283527).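 Further: TaqMan qRT-PCR transcript level normalised to ACTB GAPDH and POLR2A housekeeping genes.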 In outline:
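Transcript level of NFE2L2 is the read-out, measured by microfluidic TaqMan qRT-PCR and normalized to three housekeeping genes. Human HepaRG cultures received test chemical for 48 h at up to 100 uM in half-log steps. Gain or loss of signal is fitted relative to 0.5% DMSO.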

Read-out in assay [8]: succinate dehydrogenase complex iron sulfur subunit B (SDHB), SDHB (gene 6390)
Kind of assay: LTEA_HepaRG_SDHB: Life Technologies and Expression Analysis (LTEA) Assay for succinate dehydrogenase complex iron sulfur subunit B (SDHB) using HepaRG (AID 2283528). The method, boiled down:
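Readout is SDHB transcript level by qRT-PCR, normalised to three housekeeping genes and fitted bidirectionally against 0.5% DMSO vehicle. Human HepaRG cells were treated for 48 h at up to 100 uM.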

Read-out in assay [9]: Signal transducer and activator of transcription 3 (Homo sapiens) (UniProt P40763)
Kind of assay: LTEA_HepaRG_STAT3: Life Technologies and Expression Analysis (LTEA) Assay for Signal transducer and activator of transcription (STAT3) using HepaRG (AID 2283529). In outline: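 Read-out is STAT3 mRNA level by qRT-PCR, normalized to three housekeeping genes, in human HepaRG liver cells treated for 48 h. Concentrations ran from 100 uM downward in half-log steps; curves were fitted for gain or loss relative to 0.5% DMSO.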

Read-out in assay [10]: solute carrier (SLCO1B1), SLCO1B1 (gene 10599)
Kind of assay: LTEA_HepaRG_SLCO1B1: Life Technologies and Expression Analysis (LTEA) Assay for solute carrier (SLCO1B1) using HepaRG (AID 2283530). The method, boiled down:
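Differentiated human HepaRG cells, plated 48 h, switched to serum-free induction medium and exposed in duplicate for 48 h to 8 half-log concentrations (top 100 uM) in 0.5% DMSO. SLCO1B1 mRNA by TaqMan qRT-PCR, normalized to ACTB/GAPDH/POLR2A.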

Read-out in assay [11]: sulfotransferase 2A1 (SULT2A1), SULT2A1 (gene 6822)
Kind of assay: LTEA_HepaRG_SULT2A1: Life Technologies and Expression Analysis (LTEA) Assay for sulfotransferase 2A1 (SULT2A1) using HepaRG (AID 2283531). In outline:
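Differentiated human HepaRG cells in serum-free induction medium were exposed for 48 h to eight half-log concentrations (top 100 uM, 0.5% DMSO). SULT2A1 mRNA was measured by qRT-PCR, normalized to ACTB, GAPDH and POLR2A, and fitted bidirectionally against DMSO.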

Read-out in assay [12]: Transforming Growth Factor (TGFA), TGFA (gene 7039)
Kind of assay: LTEA_HepaRG_TGFA: Life Technologies and Expression Analysis (LTEA) Assay for Transforming Growth Factor (TGFA) using HepaRG (AID 2283532). In outline:
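HepaRG (human liver line), 48 h exposure, 8 conc. half-log down from 100 uM, 0.5% DMSO vehicle, duplicates; serum-free induction medium. TGFA mRNA by TaqMan qRT-PCR, ACTB/GAPDH/POLR2A normalization; gain/loss fit vs DMSO.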

Read-out in assay [13]: Transforming Growth Factor (TGFB1), TGFB1 (gene 7040)
Kind of assay: LTEA_HepaRG_TGFB1: Life Technologies and Expression Analysis (LTEA) Assay for Transforming Growth Factor (TGFB1) Transporter using HepaRG (AID 2283533). The method, boiled down:
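Differentiated human HepaRG cells in serum-free induction medium were exposed in duplicate for 48 h to eight concentrations (top 100 uM, half-log steps, 0.5% DMSO). TGFB1 mRNA was quantified by qRT-PCR, normalized to ACTB, GAPDH, POLR2A, and fitted bidirectionally against DMSO.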

Read-out in the next assay: TIMP1, TIMP1 (gene 7076)
The assay can be described thus: LTEA_HepaRG_TIMP1: Life Technologies and Expression Analysis (LTEA) Assay for TIMP1 using HepaRG (AID 2283534).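 On outcome: TaqMan qRT-PCR signal normalized to ACTB GAPDH and POLR2A housekeeping genes.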 In outline:
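Differentiated human HepaRG cells in serum-free induction medium were exposed 48 h to chemicals (8 half-log concentrations, top 100 uM, 0.5% DMSO). TIMP1 mRNA was quantified by TaqMan qRT-PCR, normalized to ACTB/GAPDH/POLR2A; bidirectional fit versus DMSO.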

Read-out in assay [14]: Tumor necrosis factor receptor 1 (TNFRSF1A), TNFRSF1A (gene 7132)
The assay can be described thus: LTEA_HepaRG_TNFRSF1A: Life Technologies and Expression Analysis (LTEA) Assay for Tumor necrosis factor receptor 1 (TNFRSF1A) using HepaRG (AID 2283535). In outline: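 Differentiated human HepaRG cells were exposed in duplicate for 48 h in serum-free induction medium to eight concentrations (top 100 uM, half-log steps, 0.5% DMSO). TNFRSF1A mRNA was quantified by qRT-PCR, normalized to ACTB, GAPDH and POLR2A, then fitted bidirectionally against DMSO.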

Read-out in assay [15]: Thyroid Hormone Responsive (THRSP), THRSP (gene 7069)
Kind of assay: LTEA_HepaRG_THRSP: Life Technologies and Expression Analysis (LTEA) Assay for Thyroid Hormone Responsive (THRSP) using HepaRG (AID 2283536). In outline: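 mRNA induction or loss relative to 0.5% DMSO vehicle was fitted bidirectionally across an eight-point curve whose highest exposure was 100 uM. Human HepaRG liver cells received chemicals in duplicate over 48 h before RNA extraction.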

Read-out in assay [16]: Cellular tumor antigen p53 (Homo sapiens) (UniProt P04637)
Kind of assay: LTEA_HepaRG_TP53: Life Technologies and Expression Analysis (LTEA) Assay for Tumor Protein P53 (TP53) using HepaRG (AID 2283537). The method, boiled down: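 Read-out is TP53 transcript level by microfluidic qRT-PCR, normalised to three housekeeping genes and fitted bidirectionally against DMSO. Human HepaRG cells received compounds for 48 h, highest concentration 100 uM.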

Read-out in assay [17]: UDP glucuronosyltransferase (UGT1A1), UGT1A1 (gene 54658)
Kind of assay: LTEA_HepaRG_UGT1A1: Life Technologies and Expression Analysis (LTEA) Assay for UDP glucuronosyltransferase (UGT1A1) using HepaRG (AID 2283538). The method, boiled down: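 Human liver HepaRG cultures receive test chemical for 48 h, up to 100 uM in 0.5% DMSO, with phenobarbital induction controls. UGT1A1 mRNA is measured by qRT-PCR and normalized to ACTB, GAPDH and POLR2A.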

Read-out in assay [18]: UDP glucuronosyltransferase (UGT1A6), UGT1A6 (gene 54578)
The assay can be described thus: LTEA_HepaRG_UGT1A6: Life Technologies and Expression Analysis (LTEA) Assay for UDP glucuronosyltransferase (UGT1A6) using HepaRG (AID 2283539). In outline:
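Human HepaRG cells were dosed for 48 h in serum-free induction medium with 0.5% DMSO vehicle, eight-point half-log series from 100 uM, in duplicate. UGT1A6 mRNA was measured by qRT-PCR, normalized to ACTB, GAPDH, POLR2A, and fitted bidirectionally against DMSO.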

Read-out in assay [19]: X-box binding protein 1 (XBP1), XBP1 (gene 7494)
Kind of assay: LTEA_HepaRG_XBP1: Life Technologies and Expression Analysis (LTEA) Assay for X-box binding protein 1 (XBP1) using HepaRG (AID 2283540). The method, boiled down:
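Differentiated human HepaRG cells in serum-free induction medium were exposed in duplicate for 48 h to eight half-log concentrations up to 100 uM in 0.5% DMSO. XBP1 mRNA was quantified by qRT-PCR, normalised to ACTB, GAPDH and POLR2A, with bidirectional fitting against DMSO.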

The source made the active and inactive calls. How the source made its calls: active means hit-call score of the fitted dose curve at least 0.9, where 1 is the maximum; inactive means score below 0.9.

Chain of Nuclear factor erythroid 2-related factor 2 (Homo sapiens) (Q16236 whole entry, looked up): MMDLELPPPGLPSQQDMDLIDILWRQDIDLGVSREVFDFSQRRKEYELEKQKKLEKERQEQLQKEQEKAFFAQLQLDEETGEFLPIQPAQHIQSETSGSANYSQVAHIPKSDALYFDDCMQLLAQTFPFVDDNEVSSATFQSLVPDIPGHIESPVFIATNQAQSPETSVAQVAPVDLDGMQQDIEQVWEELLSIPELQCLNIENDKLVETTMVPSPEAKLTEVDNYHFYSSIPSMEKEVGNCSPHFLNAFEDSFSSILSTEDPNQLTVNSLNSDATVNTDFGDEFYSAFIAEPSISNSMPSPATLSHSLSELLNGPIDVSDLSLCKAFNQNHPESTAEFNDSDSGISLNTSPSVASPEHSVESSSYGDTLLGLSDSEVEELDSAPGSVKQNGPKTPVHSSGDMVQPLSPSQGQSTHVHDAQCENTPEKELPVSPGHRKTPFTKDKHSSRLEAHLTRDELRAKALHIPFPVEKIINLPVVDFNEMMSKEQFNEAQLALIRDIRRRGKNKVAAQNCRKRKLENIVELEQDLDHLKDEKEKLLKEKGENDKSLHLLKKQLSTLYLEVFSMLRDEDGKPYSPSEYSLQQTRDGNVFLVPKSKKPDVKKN
Chain of Signal transducer and activator of transcription 3 (Homo sapiens) (P40763 whole entry, looked up): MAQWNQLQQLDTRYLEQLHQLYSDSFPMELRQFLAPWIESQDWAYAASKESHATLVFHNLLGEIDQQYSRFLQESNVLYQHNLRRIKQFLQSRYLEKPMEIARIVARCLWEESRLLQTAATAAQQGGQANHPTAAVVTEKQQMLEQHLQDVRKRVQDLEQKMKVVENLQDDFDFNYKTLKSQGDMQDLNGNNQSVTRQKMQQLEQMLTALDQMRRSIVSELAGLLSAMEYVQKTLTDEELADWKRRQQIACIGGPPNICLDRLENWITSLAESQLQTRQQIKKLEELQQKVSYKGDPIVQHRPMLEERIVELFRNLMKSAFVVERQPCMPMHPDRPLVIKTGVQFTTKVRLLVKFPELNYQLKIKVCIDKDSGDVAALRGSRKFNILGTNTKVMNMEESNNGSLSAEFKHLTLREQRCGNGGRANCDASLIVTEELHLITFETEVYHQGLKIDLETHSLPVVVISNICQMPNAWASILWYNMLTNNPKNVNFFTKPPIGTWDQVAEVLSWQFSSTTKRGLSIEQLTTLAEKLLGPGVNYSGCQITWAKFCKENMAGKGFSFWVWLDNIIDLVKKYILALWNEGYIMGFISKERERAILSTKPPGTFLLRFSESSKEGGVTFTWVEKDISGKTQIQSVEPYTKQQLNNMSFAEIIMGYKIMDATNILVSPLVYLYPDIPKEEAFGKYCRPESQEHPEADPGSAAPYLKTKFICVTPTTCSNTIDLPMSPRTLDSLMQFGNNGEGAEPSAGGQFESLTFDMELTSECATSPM
Chain of Cellular tumor antigen p53 (Homo sapiens) (P04637 whole entry, looked up): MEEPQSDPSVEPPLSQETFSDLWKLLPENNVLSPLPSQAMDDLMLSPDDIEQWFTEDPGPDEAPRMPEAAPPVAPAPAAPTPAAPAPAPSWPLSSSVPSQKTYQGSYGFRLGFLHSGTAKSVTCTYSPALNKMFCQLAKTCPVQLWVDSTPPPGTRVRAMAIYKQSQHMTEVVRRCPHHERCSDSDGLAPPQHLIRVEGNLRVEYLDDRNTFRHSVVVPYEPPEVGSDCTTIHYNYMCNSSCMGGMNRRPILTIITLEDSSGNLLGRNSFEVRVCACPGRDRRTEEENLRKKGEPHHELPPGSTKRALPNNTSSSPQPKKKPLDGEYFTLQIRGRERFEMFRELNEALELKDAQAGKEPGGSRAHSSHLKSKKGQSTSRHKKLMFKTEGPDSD
Chain of Nuclear factor NF-kappa-B p105 subunit (Homo sapiens) (P19838 whole entry, looked up): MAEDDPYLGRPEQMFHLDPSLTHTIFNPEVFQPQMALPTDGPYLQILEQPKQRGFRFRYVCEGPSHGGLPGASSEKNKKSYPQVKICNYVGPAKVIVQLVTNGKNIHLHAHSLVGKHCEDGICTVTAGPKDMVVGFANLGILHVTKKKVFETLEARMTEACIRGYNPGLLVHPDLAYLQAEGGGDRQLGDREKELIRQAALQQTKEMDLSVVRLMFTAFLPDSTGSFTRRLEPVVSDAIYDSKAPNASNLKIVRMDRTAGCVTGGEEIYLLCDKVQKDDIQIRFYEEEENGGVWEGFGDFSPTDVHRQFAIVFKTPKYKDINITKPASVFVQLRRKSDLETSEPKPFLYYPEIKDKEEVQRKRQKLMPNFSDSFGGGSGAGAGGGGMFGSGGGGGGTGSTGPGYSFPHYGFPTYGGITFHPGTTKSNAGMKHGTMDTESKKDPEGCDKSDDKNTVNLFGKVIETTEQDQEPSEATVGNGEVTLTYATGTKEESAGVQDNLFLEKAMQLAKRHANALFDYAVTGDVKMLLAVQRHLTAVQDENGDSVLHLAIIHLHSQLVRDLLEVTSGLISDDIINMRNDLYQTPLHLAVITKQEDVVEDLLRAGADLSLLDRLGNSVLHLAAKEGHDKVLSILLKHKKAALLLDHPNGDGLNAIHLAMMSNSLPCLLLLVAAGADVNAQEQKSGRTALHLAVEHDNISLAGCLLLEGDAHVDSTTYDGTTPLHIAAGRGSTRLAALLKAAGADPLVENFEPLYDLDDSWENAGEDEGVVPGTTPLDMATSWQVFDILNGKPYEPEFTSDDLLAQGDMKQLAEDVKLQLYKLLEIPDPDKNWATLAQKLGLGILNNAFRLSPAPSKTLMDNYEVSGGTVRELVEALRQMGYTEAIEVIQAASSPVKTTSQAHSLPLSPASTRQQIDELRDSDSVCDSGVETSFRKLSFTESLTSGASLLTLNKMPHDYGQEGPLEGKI

As for `CCCCOCCOCCO`, the compound was classed as inactive in assay [1], in [2], in [3], in assay [4], in assay [5] and in assay [6]. Further, the compound was classed as inactive in [7], in [8], in assay [9], in [10], in [11] and in assay [12]. Besides, the outcome in assay [13] was “inactive”; in the assay with TIMP1, TIMP1 (gene 7076), “inactive”; in assay [14] it was “inactive”; in [15], “inactive”; in [16] it was “inactive”; in assay [18], “inactive”. For the same compound, the result in [19] was inactive. Moreover, the AC50 in assay [17] was 50 µM (active).
On to `COC(=O)c1ccc(C(=O)OC)cc1`, for which the compound was called inactive in assay [1], in [2], in assay [3], in assay [4], in assay [5] and in assay [6]. The call in assay [7], in [8], in [9], in assay [10], in assay [11] and in assay [12] was inactive. Moreover, the outcome in assay [13] was “inactive”; with TIMP1, TIMP1 (gene 7076), “inactive”; in assay [14] it was “inactive”; in [15] it was “inactive”; in [16], “inactive”; in [17], “inactive”. Also, the call in assay [18] and in [19] was inactive.
As to `O=C(c1ccc(OCCN2CCCCC2)cc1)c1c(-c2ccc(O)cc2)sc2cc(O)ccc12`, the outcome in assay [1], in [6], in assay [7], in assay [13], in assay [14] and in assay [15] was inactive. Also, the compound was called inactive in assay [16]. In addition, the AC50 was 50 µM (active) in assay [2]; 77.9 µM (active) in assay [3]; 80 µM (active) in assay [4]; 50 µM (active) in [5]; 9.92 µM (active) in assay [8]; 50 µM (active) in [9]. Further, the AC50 in assay [10] was 68.7 µM (active); in assay [11], 50 µM (active); in assay [12], 75.2 µM (active); with TIMP1, TIMP1 (gene 7076), 50 µM (active); in assay [17], 50 µM (active); in [18] it was 50 µM (active). Further, the AC50 in assay [19] was 50 µM (active).
For the compound `C[C@]12CC[C@@H]3c4ccc(O)cc4CC[C@H]3[C@@H]1CC[C@@H]2O`, the compound was classed as inactive in assay [2], in assay [3], in assay [5], in [6], in [7] and in assay [8]. For the same compound, the outcome in assay [9] was “inactive”; in [10], “inactive”; in [12], “inactive”; in assay [13], “inactive”; with TIMP1, TIMP1 (gene 7076), “inactive”; in assay [14], “inactive”. Further, the compound was called inactive in assay [15], in assay [16], in [18] and in [19]. For the same compound, the AC50 in [4] was 50 µM (active); in assay [11], 50 µM (active); in assay [17] it was 10.3 µM (active).

For orientation: AC50 means the concentration giving half of the maximal activity seen.

Source of the values: PubChem BioAssay (EPA / NIEHS).
